Drawing on a collection of fitness landscapes (doi:10.1126/science.1257360), this text covers enrichment ratio for 153 variants.

B1: PhoQ; a variant is named by its letters at X, in order, P23837 (parent)
chain: MKKLLRLFFPLSLRVRFLLATAAVVLVLSLAYGMVALIGYSVSFDKTTFRLLRGESNLFYTLAKWENNKLHVELPENIDKQSPTMTLIYDENGQLLWAQRDVPWLMKMIQPDWLKSNGFHEIEADVNDTSLLLSGDHSIQQQLQEVREDDDDAEMTHSVAVNVYPATSRMPKLTIVVVDTIPVELKSSYMVWSWFIYVLSANLLLVIPLLWVAAWWSLRPIEALAKEVRELEEHNRELLNPATTRELTSLVRNLNRLLKSERERYDKYRTTLTDLTHSLKTPLXXLQXXLRSLRSEKMSVSDAEPVMLEQISRISQQIGYYLHRASMRGGTLLSRELHPVAPLLDNLTSALNKVYQRKGVNISLDISPEISFVGEQNDFVEVMGNVLDNACKYCLEFVEISARQTDEHLYIVVEDDGPGIPLSKREVIFDRGQRVDTLRPGQGVGLAVAREITEQYEGKIVAGESMLGGARMEVIFGRQHSAPKDE

The full ranking holds about 140,000 sequences; the median of “enrichment ratio after two sorts for PhoP signalling” is about 0, and the highest 2% start at about 11. The sample as a whole holds a higher share of the highest values than the screen did.

The variants in the experiment derive from B1. The experiment can be described thus: enrichment ratio after two sorts for PhoP signalling (ratio (wild type AVST 3.29)); higher = more functional. Particulars: with PhoP (E. coli).
On to GELF, for which the enrichment ratio was found to be 9.93.

With GETK, the enrichment ratio is at most 0.25.

For the variant GYLG, the enrichment ratio is at most 0.25.

As for GETC, the enrichment ratio was found to be 3.51.

Take GYLH: the enrichment ratio is at most 0.25.

On to GEKA, for which the enrichment ratio was at most 0.25.

With GETI, the enrichment ratio was found to be 11.6.

For GELH, the enrichment ratio was 11.9.

GELG: the enrichment ratio worked out at 22.4.

Consider GETH, for which the enrichment ratio is at most 0.25.

With GENS, the enrichment ratio is at most 0.25.

As to GELM, the enrichment ratio came to 15.9.

For HGYA, the enrichment ratio is at most 0.25.

As for STTP, the enrichment ratio was at most 0.25.

Consider YKHK, for which the enrichment ratio was at most 0.25.

In the case of SYEL, the enrichment ratio was at most 0.25.

Consider TAIS, for which the enrichment ratio was found to be 0.325.

As for NLWP, the enrichment ratio is at most 0.25.

RDCA: the enrichment ratio was at most 0.25.

Consider EMPC, for which the enrichment ratio was at most 0.25.

On to PMHF, for which the enrichment ratio is at most 0.25.

On to DDQI, for which the enrichment ratio is at most 0.25.

With PLHV, the enrichment ratio is at most 0.25.

Regarding KPNT, the enrichment ratio is at most 0.25.

For RISY, the enrichment ratio is at most 0.25.

Turning to GELS, the enrichment ratio came to 8.59.

In the case of GEWI, the enrichment ratio is at most 0.25.

In the case of GELA, the enrichment ratio came to 18.1.

For ASCY, the enrichment ratio was found to be 0.505.

In the case of LYCM, the enrichment ratio is at most 0.25.

As for SGIV, the enrichment ratio is 7.69.

For the variant ANIQ, the enrichment ratio amounted to 11.

For the variant HVDI, the enrichment ratio was at most 0.25.

Consider WNPW, for which the enrichment ratio was at most 0.25.

Regarding TEEG, the enrichment ratio was determined as 9.76.

For TECI, the enrichment ratio came to 2.38.

On to TECS, for which the enrichment ratio is 26.8.

For NEAI, the enrichment ratio is at most 0.25.

Take TEGQ: the enrichment ratio is at most 0.25.

Turning to TECA, the enrichment ratio was 0.528.

Regarding TEAI, the enrichment ratio was determined as 20.4.

In the case of TECG, the enrichment ratio came to 15.7.

With NECG, the enrichment ratio is at most 0.25.

TEYY: the enrichment ratio was determined as 10.3.

TECQ: the enrichment ratio amounted to 12.3.

NECQ: the enrichment ratio is at most 0.25.

With KAWS, the enrichment ratio was at most 0.25.

For GAMP, the enrichment ratio is at most 0.25.

With KTEG, the enrichment ratio is at most 0.25.

For STDK, the enrichment ratio was at most 0.25.

With AAVN, the enrichment ratio was at most 0.25.

In the case of KDFG, the enrichment ratio is at most 0.25.

TECV: the enrichment ratio amounted to 22.2.

For the variant TECW, the enrichment ratio was found to be 37.6.

For the variant MECW, the enrichment ratio is at most 0.25.

Consider NECW, for which the enrichment ratio was at most 0.25.

As to QECV, the enrichment ratio was 8.7.

As to TPKM, the enrichment ratio was at most 0.25.

LMLV: the enrichment ratio is at most 0.25.

As for GRQP, the enrichment ratio is at most 0.25.

Take VCMI: the enrichment ratio stood at 17.6.

With NSMI, the enrichment ratio came to 2.19.

FEMD: the enrichment ratio was at most 0.25.

With YTMI, the enrichment ratio amounted to 6.21.

With FEMI, the enrichment ratio amounted to 13.

For FTMI, the enrichment ratio worked out at 13.1.

Consider KCMI, for which the enrichment ratio is at most 0.25.

On to FCMS, for which the enrichment ratio is at most 0.25.

Take FEMW: the enrichment ratio was at most 0.25.

For the variant FTPA, the enrichment ratio amounted to 0.426.

For the variant FCMI, the enrichment ratio was 33.7.

As to VYMI, the enrichment ratio is at most 0.25.

Regarding PKDI, the enrichment ratio was at most 0.25.

LYLD: the enrichment ratio is at most 0.25.

On to HNKV, for which the enrichment ratio was at most 0.25.

Take VKIK: the enrichment ratio was at most 0.25.

Regarding ALCW, the enrichment ratio was found to be 6.49.

Consider YKFA, for which the enrichment ratio is at most 0.25.

VGHR: the enrichment ratio was at most 0.25.

For the variant HQYF, the enrichment ratio is at most 0.25.

For the variant GEVV, the enrichment ratio stood at 17.2.

With MAVV, the enrichment ratio is at most 0.25.

On to SEVV, for which the enrichment ratio worked out at 13.1.

In the case of GETD, the enrichment ratio is at most 0.25.

NEVV: the enrichment ratio is at most 0.25.

For the variant FEVV, the enrichment ratio stood at 11.9.

With SQVV, the enrichment ratio turned out to be 8.77.

On to GGVV, for which the enrichment ratio is at most 0.25.

As for SLVV, the enrichment ratio stood at 1.38.

On to MEVV, for which the enrichment ratio worked out at 2.27.

As for FCVV, the enrichment ratio is at most 0.25.

As to TEVV, the enrichment ratio was 12.9.

Take NFKG: the enrichment ratio is at most 0.25.

For the variant QAIA, the enrichment ratio was at most 0.25.

Take SRGI: the enrichment ratio was at most 0.25.

Regarding KYGI, the enrichment ratio was at most 0.25.

SCGI: the enrichment ratio was determined as 12.6.

With SNFP, the enrichment ratio is at most 0.25.

For the variant STGI, the enrichment ratio was determined as 4.79.

Regarding SNGI, the enrichment ratio was determined as 12.1.

For FMGW, the enrichment ratio is at most 0.25.

As to HQYK, the enrichment ratio was at most 0.25.

As to SCDT, the enrichment ratio is at most 0.25.

On to SCLS, for which the enrichment ratio came to 9.62.

Regarding SCAT, the enrichment ratio was found to be 16.1.

Turning to SCVA, the enrichment ratio was found to be 4.93.

Consider SCLN, for which the enrichment ratio was 11.7.

Turning to SCLT, the enrichment ratio stood at 13.3.

Turning to SWLN, the enrichment ratio is at most 0.25.

With SCVN, the enrichment ratio came to 11.1.

SCLA: the enrichment ratio was found to be 11.8.

SCNT: the enrichment ratio was at most 0.25.

With SCIT, the enrichment ratio turned out to be 1.21.

In the case of SCVT, the enrichment ratio was 1.01.

As for PRNP, the enrichment ratio was at most 0.25.

AWLY: the enrichment ratio is at most 0.25.

Regarding SHFY, the enrichment ratio was at most 0.25.

For the variant VDWL, the enrichment ratio was at most 0.25.

Regarding MMEY, the enrichment ratio is at most 0.25.

As for FQTE, the enrichment ratio is at most 0.25.

For the variant KSTE, the enrichment ratio was at most 0.25.

On to TQTE, for which the enrichment ratio was found to be 26.4.

Regarding EQTE, the enrichment ratio is at most 0.25.

As for SQTE, the enrichment ratio was determined as 26.5.

With TQQK, the enrichment ratio is at most 0.25.

For YTEA, the enrichment ratio is at most 0.25.

As for PPGL, the enrichment ratio was at most 0.25.

As to NALC, the enrichment ratio was at most 0.25.

Take TGLC: the enrichment ratio was 10.

With AGLC, the enrichment ratio was 12.4.

For GGLC, the enrichment ratio is 4.03.

Take AALC: the enrichment ratio turned out to be 13.9.

Consider YALC, for which the enrichment ratio stood at 3.77.

For VYLC, the enrichment ratio is at most 0.25.

Regarding VFLC, the enrichment ratio was at most 0.25.

For the variant VGLC, the enrichment ratio was determined as 16.6.

For the variant NNPM, the enrichment ratio is at most 0.25.

For QKWG, the enrichment ratio is at most 0.25.

As for ASFD, the enrichment ratio is at most 0.25.

In the case of KIHF, the enrichment ratio is at most 0.25.

In the case of NGVA, the enrichment ratio was at most 0.25.

In the case of KLRA, the enrichment ratio is at most 0.25.

Take SLAC: the enrichment ratio is 2.46.

Take SFAC: the enrichment ratio was at most 0.25.

Turning to STAC, the enrichment ratio came to 4.33.

As to NEAC, the enrichment ratio worked out at 15.1.

Consider MEAC, for which the enrichment ratio came out at 37.3.

Turning to YWAC, the enrichment ratio is at most 0.25.

On to QEAC, for which the enrichment ratio was determined as 16.

Take MMAC: the enrichment ratio is 3.29.

For the variant MKAC, the enrichment ratio was at most 0.25.

For the variant DMAC, the enrichment ratio is at most 0.25.

QKAC: the enrichment ratio was at most 0.25.
